Measured values published in PubChem BioAssay (Tox21).
Values joined by “and” are separate entries in the source; they are usually repeats but may differ in a detail not shown here. Equal values may be shown once. Active and inactive are the calls of the source. Where a call stands in place of a potency, no number is given. Unless noted, the call rests on the fitted dose curve; in most records, active means well fitted curve in the direction sought with a large enough effect in the repeat runs; inconclusive means weak or mixed curves; inactive means no such curve, though single readings can be large; an effect the other way counts as inactive or inconclusive.

Experiments:
[1] = qHTS assay to identify small molecule antagonists of the thyroid receptor (TR) signaling pathway - cell viability counter screen (AID 743064); further: nearly all actives have a fitted effect of over 50% in size; further: potency means the concentration at half of the fitted maximal effect
Method in brief: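 GH3.TRE-Luc cells, 4 h pre-plating; cpd + T3 1 nM final; 37 °C 23.5 h; CellTiter-Fluor 30 min; fluorescence read.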

[2] = qHTS assay to identify small molecule antagonists of the thyroid receptor (TR) signaling pathway (AID 743065); further: nearly all actives have a fitted effect of over 55% in size; further: potency means the concentration at half of the fitted maximal effect
Method in brief: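 GH3.TRE-Luc rat pituitary cells (two TREs driving luciferase) were dosed with compound, then stimulated with 1 nM T3 (final) for 23.5 h at 37 C. ONE-Glo luminescence was the read-out, with CellTiter-Fluor fluorescence as the cytotoxicity counter-screen.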

[3] = test system: thyroid hormone receptor (rat, GH3 cells); assay: qHTS assay to identify small molecule agonists of the thyroid receptor (TR) signaling pathway (AID 743066; calls by dose curve)
[4] = molecular target: Estrogen receptor (Homo sapiens) (UniProt P03372); assay: qHTS assay to identify small molecule antagonists of the estrogen receptor alpha (ER-alpha) signaling pathway (AID 743069; active means well fitted curve in the direction sought with a large enough effect in the signal ratio in the repeat runs, not every such curve was filed as active; inconclusive means weak or mixed curves, or effect the other way; inactive means no such curve, though single readings can be large or run the other way; the % refers to the signal ratio; further: potency means the concentration at half of the fitted maximal effect)
Method in brief: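 HEK293 ER-alpha-UAS-bla GripTite cells, held overnight in 2% charcoal-stripped FBS, 5,000 cells/well, preincubated 4 h, then compound plus 17beta-estradiol for 18 h at 37C. Beta-lactamase read by LiveBLAzer B/G FRET substrate, 2 h at room temperature.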

[5] = qHTS assay to identify small molecule antagonists of the estrogen receptor alpha (ER-alpha) signaling pathway - cell viability counter screen (AID 743074; calls by dose curve;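 further: HEK293 cells carrying ER-alpha-UAS-bla reporter stimulated with 17beta-estradiol; nearly all actives have a fitted effect of over 45% in size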; further: potency means the concentration at half of the fitted maximal effect)
[6] = molecular target: Estrogen receptor (Homo sapiens) (UniProt P03372); assay: qHTS assay to identify small molecule agonists of the estrogen receptor alpha (ER-alpha) signaling pathway (AID 743075; calls by dose curve; further: potency means the concentration at half of the fitted maximal effect)
[7] = molecular target: Estrogen receptor (Homo sapiens) (UniProt P03372); assay: qHTS assay to identify small molecule agonists of the estrogen receptor alpha (ER-alpha) signaling pathway using the BG1 cell line (AID 743079); conditions: BG1Luc4E2 cells, ERE-luciferase agonist, 22 h; activation: at 70.3 µM (top of the series); further: nearly all actives have a fitted effect of over 20% in size; further: potency means the concentration at half of the fitted maximal effect
[8] = qHTS assay to identify small molecule antagonists of the estrogen receptor alpha (ER-alpha) signaling pathway using the BG1 cell line (AID 743080; calls by dose curve; further: nearly all actives have a fitted effect of over 25% in size); conditions: BG1Luc4E2 ERE-luciferase antagonist mode, luminescence; activity change, negative = inhibition: at 70.3 µM (top of the series)
Method in brief: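 Antagonist mode: compounds in DMSO were pinned onto BG1-Luc-4E2 cells alongside 17beta-estradiol agonist, incubated 21.5 h, and ERE-driven luciferase measured with ONE-Glo. Cytotoxicity was multiplexed using CellTiter-Fluor fluorescence.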

[9] = qHTS assay to identify small molecule antagonists of the estrogen receptor alpha (ER-alpha) signaling pathway using the BG1 cell line - cell viability counter screen (AID 743081);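 further: compound given together with 17beta-estradiol as the ER stimulus; nearly all actives have a fitted effect of over 45% in size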
Aromatase (Homo sapiens) = Aromatase (Homo sapiens) (UniProt P11511); assay: qHTS assay to identify aromatase inhibitors (AID 743083); further: nearly all actives have a fitted effect of over 55% in size; further: potency means the concentration at half of the fitted maximal effect
[10] = qHTS assay to identify aromatase inhibitors - cell viability counter screen (AID 743084);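 further: cells stimulated with testosterone during compound exposure; nearly all actives have a fitted effect of over 55% in size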; further: potency means the concentration at half of the fitted maximal effect
[11] = molecular target: Aryl hydrocarbon receptor (Homo sapiens) (UniProt P35869); assay: qHTS assay to identify small molecule that activate the aryl hydrocarbon receptor (AhR) signaling pathway (AID 743085); further: nearly all actives have a fitted effect of over 15% in size; further: potency means the concentration at half of the fitted maximal effect;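 on activation: HG2L7.5c1 human HepG2 liver cells with stably integrated DRE-driven firefly reporter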
Method in brief: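 Luminescence read-out: ONE-Glo reagent, 30 min at room temperature, in HG2L7.5c1 HepG2 reporter cells treated 24 h at 37C. Viability was measured beforehand by CellTiter-Fluor fluorescence after 30 min at 37C.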

[12] = qHTS assay to identify small molecule that activate the aryl hydrocarbon receptor (AhR) signaling pathway - cell viability counter screen (AID 743086);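 further: HepG2 liver cells carrying the AhR DRE luciferase reporter; nearly all actives have a fitted effect of over 45% in size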
Method in brief: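 HepG2-AhR-luc (HG2L7.5c1) cells, 4000/well, treated 24 h at 37 C with compound; viability measured as CellTiter-Fluor fluorescence after 30 min in the same wells as the luciferase read.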

[13] = qHTS assay to identify small molecule antagonists of the peroxisome proliferator-activated receptor gamma (PPARg) signaling pathway - cell viability counter screen (AID 743194); further: nearly all actives have a fitted effect of over 55% in size; further: potency means the concentration at half of the fitted maximal effect
Method in brief: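 Cytotoxicity counter screen in PPARg-bla HEK293H cells, same wells as reporter assay. Compounds plus 50 nM rosiglitazone (final) for 17 h at 37 C, then viability read by CellTiter-Glo luminescence.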

[14] = qHTS assay for small molecule agonists of the antioxidant response element (ARE) signaling pathway - cell viability counter screen (AID 743203; calls by dose curve; further: nearly all actives have a fitted effect of over 55% in size; further: potency means the concentration at half of the fitted maximal effect)
Method in brief: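 HepG2 cells carrying ARE-driven beta-lactamase; 2,000 cells/well; 5 hrs plating; compound pinned from DMSO; 16 hrs 37C/5% CO2; CellTiter-Glo added; 30 min RT; luminescence.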

[15] = molecular target: Peroxisome proliferator-activated receptor gamma (Homo sapiens) (UniProt P37231); assay: qHTS assay to identify small molecule agonists of the peroxisome proliferator-activated receptor gamma (PPARg) signaling pathway (AID 743094; active means well fitted activation curve with a large enough effect in the signal ratio in the repeat runs, not every such curve was filed as active; inconclusive means weak or mixed curves, or effect the other way; inactive means no such curve, though single readings can be large or run the other way; the % refers to the signal ratio)
Method in brief: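 Beta-lactamase FRET fluorescence was the read-out after a 1 h room-temperature substrate step, following 17 h compound treatment at 37C of HEK293H cells expressing a UAS-driven bla reporter responsive to PPARg.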

[16] = molecular target: Peroxisome proliferator-activated receptor gamma (Homo sapiens) (UniProt P37231); assay: qHTS assay to identify small molecule antagonists of the peroxisome proliferator-activated receptor gamma (PPARg) signaling pathway (AID 743191; calls by dose curve; further: nearly all actives have a fitted effect of over 30% in size; further: potency means the concentration at half of the fitted maximal effect)
Method in brief: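 GeneBLAzer PPARg UAS-bla HEK293H cells, 5 h post-plating, exposed to compounds 17 h at 37C. LiveBLAzer B/G FRET substrate added for 1 h at room temperature; beta-lactamase reporter read by fluorescence intensity.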

[17] = qHTS assay for small molecule agonists of the antioxidant response element (ARE) signaling pathway (AID 743202; active means well fitted activation curve with a large enough effect in the signal ratio in the repeat runs, not every such curve was filed as active; inconclusive means weak or mixed curves, or effect the other way; inactive means no such curve, though single readings can be large or run the other way; the % refers to the signal ratio; further: potency means the concentration at half of the fitted maximal effect)
Method in brief: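 ARE-bla HepG2 cells (beta-lactamase reporter under the antioxidant response element), plated 5 hours, then exposed to compounds 16 hours at 37 C. LiveBLAzer B/G FRET substrate added for 2 hours at room temperature; fluorescence intensity read.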

[18] = qHTS assay for small molecule activators of the heat shock response signaling pathway (AID 743210; active means well fitted activation curve with a large enough effect in the signal ratio in the repeat runs, with a control signal flat, not every such curve was filed as active; inconclusive means weak or mixed curves; the % refers to the signal ratio)
Method in brief: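 HSE-bla HeLa cells (beta-lactamase reporter under heat shock response elements), plated overnight, then exposed to compounds 5 h at 37 C; LiveBLAzer B/G FRET substrate added, 2.5 h at room temperature, fluorescence intensity read.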

[19] = qHTS assay for small molecule activators of the heat shock response signaling pathway - cell viability counter screen (AID 743209); further: nearly all actives have a fitted effect of over 50% in size; further: potency means the concentration at half of the fitted maximal effect
Method in brief: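 Luminescence from CellTiter-Glo, added after the beta-lactamase FRET read, gave the viability signal. Cells were HSE-bla HeLa treated with DMSO-dissolved compounds for 5 h at 37 C following overnight plating.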

Estrogen receptor (Homo sapiens), sequence (P03372 whole entry, looked up): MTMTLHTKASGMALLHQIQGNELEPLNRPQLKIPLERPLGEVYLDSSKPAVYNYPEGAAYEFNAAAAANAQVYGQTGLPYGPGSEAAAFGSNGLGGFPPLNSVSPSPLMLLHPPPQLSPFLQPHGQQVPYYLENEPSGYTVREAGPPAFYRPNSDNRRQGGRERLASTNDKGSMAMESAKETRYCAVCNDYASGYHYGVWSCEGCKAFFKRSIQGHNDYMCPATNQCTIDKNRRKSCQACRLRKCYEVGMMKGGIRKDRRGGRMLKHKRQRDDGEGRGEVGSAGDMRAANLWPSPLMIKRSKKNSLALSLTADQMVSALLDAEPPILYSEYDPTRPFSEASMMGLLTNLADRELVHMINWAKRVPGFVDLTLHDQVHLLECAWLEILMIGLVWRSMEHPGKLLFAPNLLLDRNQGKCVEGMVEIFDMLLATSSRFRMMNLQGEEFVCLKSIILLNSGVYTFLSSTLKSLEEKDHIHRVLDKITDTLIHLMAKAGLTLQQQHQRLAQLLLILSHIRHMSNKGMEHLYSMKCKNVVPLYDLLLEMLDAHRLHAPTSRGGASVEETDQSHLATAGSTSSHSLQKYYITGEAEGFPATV
Aromatase (Homo sapiens), sequence (P11511 whole entry, looked up): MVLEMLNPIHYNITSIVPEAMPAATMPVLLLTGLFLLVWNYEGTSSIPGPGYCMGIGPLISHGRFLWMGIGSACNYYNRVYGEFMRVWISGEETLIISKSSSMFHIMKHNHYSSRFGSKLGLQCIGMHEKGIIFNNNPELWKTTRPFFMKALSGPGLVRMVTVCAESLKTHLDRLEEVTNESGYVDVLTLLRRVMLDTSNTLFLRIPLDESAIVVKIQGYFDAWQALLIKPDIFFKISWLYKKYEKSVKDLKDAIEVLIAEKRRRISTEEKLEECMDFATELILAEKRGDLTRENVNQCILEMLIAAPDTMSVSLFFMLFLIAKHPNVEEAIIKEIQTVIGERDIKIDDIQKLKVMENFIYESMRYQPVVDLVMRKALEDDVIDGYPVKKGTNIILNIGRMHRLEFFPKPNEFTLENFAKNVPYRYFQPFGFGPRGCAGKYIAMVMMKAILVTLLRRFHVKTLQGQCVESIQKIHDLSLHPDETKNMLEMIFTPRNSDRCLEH
Aryl hydrocarbon receptor (Homo sapiens), sequence (P35869 whole entry, looked up): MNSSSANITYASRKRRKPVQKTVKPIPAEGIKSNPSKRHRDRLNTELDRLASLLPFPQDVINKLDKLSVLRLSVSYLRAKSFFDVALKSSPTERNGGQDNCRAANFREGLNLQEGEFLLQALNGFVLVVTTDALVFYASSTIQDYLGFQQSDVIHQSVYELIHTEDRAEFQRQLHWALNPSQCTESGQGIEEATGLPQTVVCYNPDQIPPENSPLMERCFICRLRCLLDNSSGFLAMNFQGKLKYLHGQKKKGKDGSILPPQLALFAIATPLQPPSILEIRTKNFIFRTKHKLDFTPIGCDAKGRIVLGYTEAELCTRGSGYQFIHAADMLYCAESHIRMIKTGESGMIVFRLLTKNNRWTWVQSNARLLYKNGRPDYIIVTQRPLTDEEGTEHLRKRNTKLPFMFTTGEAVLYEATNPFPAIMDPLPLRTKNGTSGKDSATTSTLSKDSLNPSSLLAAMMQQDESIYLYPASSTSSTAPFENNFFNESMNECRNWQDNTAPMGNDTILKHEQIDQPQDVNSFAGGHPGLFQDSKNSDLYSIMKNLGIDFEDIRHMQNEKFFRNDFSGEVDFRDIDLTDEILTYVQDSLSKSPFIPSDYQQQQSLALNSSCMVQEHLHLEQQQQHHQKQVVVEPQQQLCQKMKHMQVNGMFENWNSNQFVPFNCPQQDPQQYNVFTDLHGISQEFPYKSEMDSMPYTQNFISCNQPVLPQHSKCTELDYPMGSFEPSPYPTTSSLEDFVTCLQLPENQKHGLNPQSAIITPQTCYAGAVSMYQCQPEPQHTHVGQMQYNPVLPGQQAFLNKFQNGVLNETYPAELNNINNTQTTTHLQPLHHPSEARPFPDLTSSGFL
Peroxisome proliferator-activated receptor gamma (Homo sapiens), sequence (P37231 whole entry, looked up): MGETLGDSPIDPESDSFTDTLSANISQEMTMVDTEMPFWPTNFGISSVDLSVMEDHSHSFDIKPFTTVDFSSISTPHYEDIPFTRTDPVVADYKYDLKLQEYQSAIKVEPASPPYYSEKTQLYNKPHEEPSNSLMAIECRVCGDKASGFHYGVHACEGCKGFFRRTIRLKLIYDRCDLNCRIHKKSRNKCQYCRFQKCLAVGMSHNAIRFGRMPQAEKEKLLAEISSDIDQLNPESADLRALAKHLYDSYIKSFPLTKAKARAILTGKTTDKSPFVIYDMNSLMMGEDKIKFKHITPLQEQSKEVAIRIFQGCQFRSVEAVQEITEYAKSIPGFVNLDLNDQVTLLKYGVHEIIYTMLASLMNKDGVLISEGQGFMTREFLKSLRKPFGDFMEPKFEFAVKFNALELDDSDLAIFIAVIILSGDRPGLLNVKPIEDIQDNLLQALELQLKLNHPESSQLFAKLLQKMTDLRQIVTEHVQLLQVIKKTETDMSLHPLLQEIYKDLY

SMILES | Potency [1] | Potency [2] | Potency [3] | Potency [4] | Potency [5] | Potency [6] | Potency [7] | Potency [8] | Potency [9] | Potency (Aromatase (Homo sapiens)) | Potency [10] | Potency [11] | Potency [12] | Potency [13] | Potency [14] | Potency [15] | Potency [16] | Potency [17] | Potency [18] | Potency [19]
O=C(O)c1cccc(Cl)n1 | inactive | inactive | inactive | inactive | inactive | inactive | inactive | inactive | inactive | inactive | inactive | inactive | inactive | inactive | inactive | – | – | – | – | –
O=Nc1ccc(NO)cc1 | inactive | inactive | inactive | inactive | inactive | inactive | inactive | inactive | inactive | inactive | inactive | 31.9 µM (active) | inactive | inactive | inactive | inactive | inactive | 6.36 µM (active) | inactive | –
O=C(O)Cc1ccc(OCCNC[C@H](O)c2ccccc2)cc1 | inactive | inactive | inactive | inactive | inactive | inactive | inactive | inactive | inactive | inactive | inactive | inactive | – | inactive | inactive | inactive | inactive | inactive | – | –
CC1CCCNC1 (configuration not stated) | inactive | inactive | inactive | inactive | inactive | inactive | inactive | inactive | inactive | inactive | inactive | inactive | inactive | inactive | inactive | – | inactive | inactive | – | –
CCCCCCCOC(=O)c1ccc(O)cc1 | 61.1 µM (active) | 61.1 µM (active) | inactive | 54.9 µM [inhibitor] (active) | inactive | 55 µM [inconclusive] (active) and 54.9 µM [inconclusive] (active) | 15.4 µM (active) and 19.3 µM (active) | – | inactive | 43.3 µM (active) | inactive | inactive | inactive | inactive | inactive | – | 43.6 µM (active) | inactive | – | –
CCOC(=O)[C@@](C)(N)Cc1ccc(O)c(O)c1 | inactive | inactive | inactive | inactive | inactive | inactive | inactive | inactive | inactive | inactive | inactive | inactive | inactive | inactive | inactive | inactive | inactive | – | inactive | –
Cn1cnc2ncnc(N)c21 | inactive | inactive | inactive | inactive | inactive | inactive | inactive | inactive | inactive | inactive | inactive | inactive | inactive | inactive | inactive | – | – | inactive | inactive | –
CCCCCCCCCCCCOC(=O)c1cc(O)c(O)c(O)c1 | 3.05 µM (active) and 2.43 µM (active) | 2.72 µM (active) and 1.93 µM (active) | inactive | 19.4 µM [inconclusive] (active) | 49 µM (active) | – | – | – | – | 30.5 µM (active) and 27.3 µM (active) | 30.5 µM (active) and 61.1 µM (active) | inactive | inactive | 43.6 µM (active) | 68.3 µM (active) and 61.1 µM (active) | – | – | – | – | 13.7 µM (active) and 49 µM (active)
O=Cc1ccc(F)cc1 | inactive | inactive | inactive | inactive | inactive | inactive | inactive | inactive | inactive | inactive | inactive | inactive | inactive | inactive | inactive | inactive | inactive | – | inactive | –
CCCCCCCCCCCCCOP(=O)(O)O | inactive | inactive | inactive | – | inactive | inactive | inactive | inactive | inactive | – | inactive | inactive | inactive | 43.6 µM (active) | 43.3 µM (active) | – | – | – | – | –
CN(C)c1ccc(N=Nc2ccccc2C(=O)O)cc1 | 15.4 µM (active) | 9.69 µM (active) | inactive | – | – | inactive | – | inactive | – | 54.5 µM (active) | 24.3 µM (active) | 54.5 µM (active) | – | – | 61.1 µM (active) | – | inactive | – | – | –
Cc1ccc2ccc3cccc4ccc1c2c34 | inactive | inactive | inactive | – | – | inactive | inactive | inactive | inactive | inactive | inactive | inactive | inactive | inactive | inactive | – | inactive | inactive | inactive | inactive
Nc1ncnc2c1ncn2[C@@H]1O[C@H](COP(=O)(O)O)[C@@H](O)[C@H]1O | inactive | inactive | inactive | – | 21.3 µM (active) | – | – | – | inactive | inactive | inactive | inactive | inactive | inactive | inactive | – | inactive | inactive | inactive | inactive
Oc1ccc(-c2ccc(O)cc2)cc1 | inactive | inactive | inactive | – | – | – | – | – | inactive | inactive | inactive | inactive | inactive | inactive | – | – | – | – | inactive | inactive
C=CCCCCCCC=C | inactive | inactive | inactive | – | inactive | – | – | – | inactive | inactive | inactive | inactive | inactive | inactive | inactive | – | – | – | – | 49.1 µM (active)
